Values joined by “and” are separate entries in the source; they are usually repeats but may differ in a detail not shown here. Equal entries are not always repeated. Records with an inconclusive call do not appear. Entries that show only a call come without a potency. The source holds several records for some structures; these can differ, active in one and inactive in another. Active and inactive are the calls of the source. Calls come from the whole dose curve; as a rule, active = well fitted cell-killing curve with a large enough effect in the repeat runs; inconclusive = weak or mixed curves, or effect the other way; inactive = flat fitted curve, though single readings scatter.

This note sets out measurements from PubChem BioAssay (Tox21).
Potency is the fitted concentration of half-maximal effect.

The experiment can be described thus: qHTS assay to identify small molecule agonists of the androgen receptor (AR) signaling pathway in the presence of an antagonist - cell viability counter screen (AID 1259379). Note: nearly all actives have a fitted effect of over 25% in size. To be noted: MDA-kb2 viability, CellTiter-Fluor, 16 h; series mostly up to 92.4 µM; activity change, negative = cytotoxicity: at the top concentration. The text has this:
National Center for Advancing Translational Sciences [NCATS]
NIH Chemical Genomics Center [NCGC]
U.S. Environmental Protection Agency [EPA]
National Institutes of Environmental Health Sciences [NIEHS]
National Toxicology Program [NTP]
U.S. Food and Drug Administration [FDA]
Androgen receptor (AR) is an important member of nuclear receptor family. Its signaling plays a critical role in AR-dependent prostate cancer and other androgen related diseases. Considerable attention has been given in the past decades to develop methods to study and screen for the environmental chemicals that have the potential to interfere with metabolic homeostasis, reproduction, developmental and behavioral functions. Therefore AR binding assay for screening against androgen agonists and antagonists can be used to identify potential endocrine disruptors.
MDA-kb2 cells (from ATCC, deposited by Wilson et al.) are human breast carcinoma cells that were stably transfected with a luciferase reporter gene under control of the MMTV promoter that contains response elements for both androgen receptor (AR) and glucocorticoid receptor (GR). This particular screening for measuring luciferase reporter gene activity using MDA-kb2 cells against Tox21 10K library compounds is a confirmation study on agonist mode screening in the presence of AR-antagonist compound (Nilutamide) at 3.0uM final concentration. The cytotoxicity of the compounds was tested in parallel by measuring the cell viability using CellTiter-Fluor assay system (Promega, Madison, WI) in the same wells.
Tox21 Assay Protocol Summary:
MDA-kb2 cells (cells cultured without CO2) were dispensed at 3,000 cells/well in 4uL of culture medium into white wall/solid-bottom 1536-well plates (Corning Life Sciences, Corning, NY) using a Multidrop Combi (Thermo Fisher Scientific Inc., Waltham, MA) dispenser. The assay plates were incubated at 37C and 0% CO2 for 5hr. One uL of 3.0uM (final concentration) Nilutamide or assay buffer was added using two separate tips of Flying Reagent Dispenser (FRD, Aurora Discovery, San Diego, CA). Then 23nL of compounds dissolved in DMSO at 15 concentrations and positive controls were transferred to the assay plates using a Pintool station (Wako, San Diego, CA). The assay plates were incubated at 37C and 0% CO2 for 16 hr. After 15hr incubation at 37C, 1uL/well CellTiter-Fluor reagent (Promega Corporation) was added to each well of the assay plates using FRD. After 1hr incubation at 37C and 0% CO2, the fluorescence signal was measured using a ViewLux plate reader (PerkinElmer, Shelton, CT).
In general terms: In qHTS, concentration-response curves come from the screen itself.
On to `NC(=S)Nc1ccccc1`, for which the Potency was 24.7 µM (active) and inactive.

For the molecule `O=[N+]([O-])c1ccc(O)c([N+](=O)[O-])c1`, the Potency is 48.8 µM (active) and 48.6 µM (active). Still for that read-out and setting: under `CC(O)CCO` (stereo not given) stands “inactive”. For `Nc1ccc(Cl)c(Cl)c1`, the Potency entry is “inactive”.

`O=S(=O)(Oc1ccc(Cl)cc1)c1ccc(Cl)cc1`: the Potency entry is “inactive”. Regarding `N#Cc1cc(Br)c(O)c(Br)c1`, the “activity change, negative = cytotoxicity” value is -3.03% (inactive). For `ClC1C(Cl)C(Cl)C(Cl)C(Cl)C1Cl` (stereo not given), the Potency entry is “inactive”. Turning to `Cc1cc(Cl)ccc1OCCCC(=O)O`, the Potency result is “inactive”. With `C[C@]12CCC(=O)C[C@@H]1CC[C@@H]1[C@@H]2CC[C@]2(C)[C@@H](O)CC[C@@H]12`, the Potency is 67.8 µM (active) and inactive.

With `C1=Cc2cccc3cccc1c23`, the Potency result was “inactive”. The same measure, in the same setting: under `C=CCN(CC=C)C(=O)C(Cl)Cl` stands “inactive”; under `C[C@]12CCC(=O)C(O)=C1CC[C@@H]1[C@@H]2CC[C@]2(C)C(=O)CC[C@@H]12`, “inactive”; under `CC(C)c1ccc(CO)cc1`, “inactive”.

In the case of `N#CCCCl`, the Potency entry was “inactive”.

For the molecule `COP(=S)(OC)Oc1cc(Cl)c(Cl)cc1Cl`, the Potency entry is “inactive”. On to `CCOP(=S)(OCC)O/N=C(\C#N)c1ccccc1`, for which the Potency result is “inactive”. On the same count and under the same terms, next, `O=P(O)(O)CCCl`: “inactive”. Same read-out and setting: next, `Cc1ccc(N)c(N)c1`: “inactive”; `O=[N+]([O-])c1cccc2ccccc12`: “inactive”.

Take `Oc1c(Cl)c(Cl)c(Cl)c(Cl)c1Cl`: the “activity change, negative = cytotoxicity” value was 2.33% [at 42.5 µM] (inactive). `CCCCCCCCCCCOC(=O)c1ccccc1C(=O)OCCCCCCCCCCC`: the Potency entry was “inactive”. The same measure, in the same setting: under `CC(C)N(C(=O)SCC(Cl)=C(Cl)Cl)C(C)C` stands “inactive”; under `CCC(C)c1ccc(O)cc1` (stereo not given), “inactive”. Turning to `CCOC(=S)S`, the Potency entry is “inactive”. In the case of `COP(=O)(OC)OC`, the “activity change, negative = cytotoxicity” value is 0.145% (inactive). Regarding `CC(C)(OOC(C)(C)c1ccccc1)c1ccccc1`, the Potency entry is “inactive”. Still for that read-out and setting: under `COC(=O)c1sccc1S(=O)(=O)NC(=O)Nc1nc(C)nc(OC)n1` stands “inactive”; under `Nc1cccnc1`, “inactive”.

With `CCN(CC)C(=O)/C(Cl)=C(\C)OP(=O)(OC)OC`, the Potency result was “inactive”.

As for `Cc1c(COC(=O)[C@@H]2[C@H](/C=C(\Cl)C(F)(F)F)C2(C)C)cccc1-c1ccccc1`, the Potency result was “inactive”. Same read-out and setting: next, `C#C[C@]1(O)CC[C@H]2[C@@H]3CCC4=CC(=O)CC[C@]4(C)[C@H]3CC[C@@]21C`: “inactive”; `C=CC(=O)OCCO`: “inactive”.

As to `CCCCC(CC)COC(=O)c1ccc(C(=O)OCC(CC)CCCC)c(C(=O)OCC(CC)CCCC)c1` (stereo not given), the Potency result is “inactive”.

On to `CCN(CC)C(=O)SCc1ccc(Cl)cc1`, for which the Potency result was “inactive”. On to `CN(C)C(=O)Nc1ccc(Cl)cc1`, for which the Potency result is “inactive”.

`C=CCc1ccc2c(c1)OCO2`: the Potency result is “inactive”.

As for `C#CCOS(=O)OC1CCCCC1Oc1ccc(C(C)(C)C)cc1` (stereo not given), the Potency is 5.45 µM (active). On the same count and under the same terms, next, `CC(C)C(=O)OCC(C)(C)C(OC(=O)C(C)C)C(C)C` (stereo not given): “inactive”; `CCCCCCOC(=O)c1ccccc1C(=O)OCCCCCC`: “inactive”; `Brc1ccc(Oc2cc(Br)c(Br)cc2Br)c(Br)c1`: “inactive”.
